PubChem BioAssay AID1159580 (chemical genetic matrix, 2015)
Values joined by “and” are separate entries in the source; they are usually repeats but may differ in a detail not shown here. Equal values may be shown once. Hit rate of the full screen: of about 5,500 compounds, about 2,000 (36%) were called active. Roughly 18% stayed inconclusive and do not appear here. Cut-off read from the data, not from the text of the source: active = normalized growth mostly below about 0.91 (no sharp cut-off); inconclusive = no clear call, values can overlap the other calls; inactive = mostly above about 0.92. This is one part of the list.

Test: chemical genetic growth profiling, strain panel (AID 1159580);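 note: tested at 20 µM; growth read once vehicle control cultures reached saturation at 30 °C; 1 = growth at the plate median or of vehicle wells; lower values mean less growth of the strain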
Settings: S. cerevisiae deletion strains, growth OD

Measured: normalized growth

OCC(O)C(O)C(O)CO (stereo unspecified)
inactive: locus YAL021C, strain ccr4, stronger effect = lower value 1.01 | locus YAL026C, strain drs2, stronger effect = lower value 1.02 and 1.01 | locus YAL030W, strain snc1, stronger effect = lower value 1.03 and 0.992 | locus YBL061C, strain skt5, stronger effect = lower value 1.02 and 0.994 | locus YBR009C, strain hhf1, stronger effect = lower value 1.02 and 0.989 | locus YBR021W, strain FUR4, stronger effect = lower value 1.07 | locus YBR023C, strain chs3, stronger effect = lower value 1.03 and 0.999 | locus YBR171W, strain sec66, stronger effect = lower value 1.06 and 0.99 | locus YBR229C, strain ROT2, stronger effect = lower value 0.964 | locus YBR231C, strain swc5, stronger effect = lower value 1.03 and 0.994 | locus YBR279W, strain paf1, stronger effect = lower value 1.01 and 0.998 | locus YCL011C, strain gbp2, stronger effect = lower value 1.03 and 1.01 | locus YCL016C, strain dcc1, stronger effect = lower value 1.03 and 0.99 | locus YCL029C, strain bik1, stronger effect = lower value 0.985 | locus YCL061C, strain MRC1, stronger effect = lower value 1.03 | locus YCL069W, strain vba3, stronger effect = lower value 1.03 and 0.994 | locus YCR088W, strain abp1, stronger effect = lower value 1.02 and 0.991 | locus YDL005C, strain med2, stronger effect = lower value 1.03 and 0.984 | locus YDL035C, strain GPR1, stronger effect = lower value 1.04 | locus YDL040C, strain nat1, stronger effect = lower value 1.02 and 1 | locus YDL074C, strain BRE1, stronger effect = lower value 1.12 | locus YDL101C, strain DUN1, stronger effect = lower value 0.996 | locus YDL134C, strain PPH21, stronger effect = lower value 1.01 | locus YDL185W, strain tfp1, stronger effect = lower value 0.982 | locus YDL192W, strain arf1, stronger effect = lower value 1.02 | locus YDR001C, strain nth1, stronger effect = lower value 1.02 | locus YDR069C, strain doa4, stronger effect = lower value 1.02 and 0.976 | locus YDR101C, strain arx1, stronger effect = lower value 1.05 | locus YDR137W, strain rgp1, stronger effect = lower value 1.09 and 0.983 | locus YDR159W, strain sac3, stronger effect = lower value 1.03 and 1 | locus YDR162C, strain NBP2, stronger effect = lower value 0.971 | locus YDR195W, strain ref2 1.04 and 0.983 | locus YDR297W, strain sur2, stronger effect = lower value 1.02 and 1.01 | locus YDR318W, strain mcm21, stronger effect = lower value 0.992 | locus YDR334W, strain swr1, stronger effect = lower value 1.02 and 1 | locus YDR335W, strain msn5, stronger effect = lower value 1.02 and 0.999 | locus YDR388W, stronger effect = lower value 0.995 | locus YDR392W, strain spt3, stronger effect = lower value 1.02 and 0.998 | locus YDR502C, strain sam2, stronger effect = lower value 0.995 | locus YEL003W, strain gim4, stronger effect = lower value 1.03 and 1 | locus YEL037C, strain rad23, stronger effect = lower value 1.01 and 1 | locus YEL061C, strain CIN8 (second series), stronger effect = lower value 1.03 and 0.998 | locus YEL061C, strain CIN8, stronger effect = lower value 1.01 | locus YER015W, strain faa2, stronger effect = lower value 1.02 and 1 | locus YER016W, strain bim1, stronger effect = lower value 1.03 and 0.982 | locus YER110C, stronger effect = lower value 0.983 | locus YER111C, strain swi4, stronger effect = lower value 1.05 and 0.999 | locus YER155C, strain BEM2 (second series), stronger effect = lower value 1.05 and 0.987 | locus YER155C, strain BEM2, stronger effect = lower value 1 | locus YER167W, strain BCK2, stronger effect = lower value 1.01 | locus YFR010W, strain ubp6, stronger effect = lower value 1.02 and 1 | locus YGL078C, strain dbp3, stronger effect = lower value 1.01 | locus YGL086W, strain mad1, stronger effect = lower value 1.05 | locus YGL167C, strain pmr1, stronger effect = lower value 1.04 and 1 | locus YGL173C, strain kem1, stronger effect = lower value 1.03 and 0.996 | locus YGL227W, strain vid30, stronger effect = lower value 1.02 and 0.98 | locus YGL240W, strain doc1, stronger effect = lower value 1.03 and 1.01 | locus YGL248W, strain PDE1, stronger effect = lower value 0.999 | locus YGL253W, strain hxk2, stronger effect = lower value 1.02 and 1.01 | locus YGR135W, strain pre9, stronger effect = lower value 0.984 | locus YGR229C, strain SMI1, stronger effect = lower value 1.04 | locus YGR252W, strain gcn5, stronger effect = lower value 1.06 | locus YHR013C, strain ard1, stronger effect = lower value 1.04 and 0.994 | locus YHR027C, strain rpn1, stronger effect = lower value 1.03 and 0.991 | locus YHR030C, strain SLT2, stronger effect = lower value 1.03 and 1.02 | locus YHR079C, strain IRE1 (second series), stronger effect = lower value 0.994 | locus YHR079C, strain IRE1, stronger effect = lower value 1.02 and 1.05 | locus YHR094C, strain hxt1, stronger effect = lower value 0.982 | locus YHR129C, strain ARP1, stronger effect = lower value 1.02 | locus YHR142W, strain chs7, stronger effect = lower value 1.04 and 1.02 | locus YHR200W, strain rpn10, stronger effect = lower value 1 | locus YIL066C, strain RNR3, stronger effect = lower value 1.02 | locus YIL073C, strain SPO22, stronger effect = lower value 1.07 | locus YIL125W, strain kgd1, stronger effect = lower value 0.997 | locus YIR030C, strain dcg1, stronger effect = lower value 1 | locus YJL092W, strain hpr5, stronger effect = lower value 1.03 and 1 | locus YJL095W, strain BCK1 (second series), stronger effect = lower value 1.01 and 0.999 | locus YJL095W, strain BCK1, stronger effect = lower value 1.04 and 1.03 | locus YJL115W, strain asf1, stronger effect = lower value 1.04 and 0.983 | locus YJL129C, strain trk1, stronger effect = lower value 1.05 and 0.992 | locus YJL134W, strain LCB3, stronger effect = lower value 0.993 | locus YJL154C, strain vps35, stronger effect = lower value 1.02 and 0.991 | locus YJL164C, strain tpk1, stronger effect = lower value 1.03 and 0.996 | locus YJL166W, strain qcr8, stronger effect = lower value 1.03 and 1.01 | locus YJL168C, strain set2, stronger effect = lower value 0.998 | locus YJL187C, strain SWE1 (second series), stronger effect = lower value 0.995 | locus YJL187C, strain SWE1, stronger effect = lower value 1.04 and 0.996 | locus YJR043C, strain POL32, stronger effect = lower value 1.05 | locus YJR066W, strain TOR1, stronger effect = lower value 0.962 and 0.981 | locus YKL009W, strain mrt4, stronger effect = lower value 1.06 | locus YKL068W, stronger effect = lower value 0.987 | locus YKL085W, strain MDH1 (second series), stronger effect = lower value 1.01 | locus YKL085W, strain MDH1, stronger effect = lower value 1.01 | locus YKL160W, strain elf1, stronger effect = lower value 1.02 and 0.994 | locus YKL190W, strain CNB1, stronger effect = lower value 0.996 | locus YKR001C, strain vps1, stronger effect = lower value 1.02 | locus YKR026C, strain gcn3, stronger effect = lower value 1.03 and 0.989 | locus YKR091W, strain srl3, stronger effect = lower value 1.02 and 0.991 | locus YLL001W, strain dnm1, stronger effect = lower value 1.03 and 1 | locus YLL026W, stronger effect = lower value 1.03 and 0.991 | locus YLL041C, strain sdh2, stronger effect = lower value 1.02 and 0.993 | locus YLR027C, strain aat2, stronger effect = lower value 1.03 and 0.975 | locus YLR039C, strain RIC1, stronger effect = lower value 1.07 | locus YLR058C, strain SHM2, stronger effect = lower value 1 | locus YLR102C, strain apc9, stronger effect = lower value 0.992 | locus YLR113W, strain HOG1, stronger effect = lower value 1.02 and 1.06 | locus YLR221C, strain rsa3, stronger effect = lower value 1.03 and 0.996 | locus YLR258W, strain gsy2, stronger effect = lower value 1.01 and 1 | locus YLR262C, strain YPT6 (second series), stronger effect = lower value 1.05 and 1.02 | locus YLR262C, strain YPT6, stronger effect = lower value 1.02 | locus YLR268W, strain sec22, stronger effect = lower value 1.03 | locus YLR320W, strain mms22, stronger effect = lower value 1.03 and 1.01 | locus YLR330W, strain CHS5, stronger effect = lower value 1.01 | locus YLR342W, strain FKS1 (second series), stronger effect = lower value 1.16 | locus YLR342W, strain FKS1, stronger effect = lower value 1.03 and 0.995 | locus YLR357W, strain rsc2, stronger effect = lower value 1.06 and 0.993 | locus YLR370C, strain arc18, stronger effect = lower value 1.02 and 0.986 | locus YLR371W, strain rom2, stronger effect = lower value 1 | locus YLR384C, strain iki3, stronger effect = lower value 1.03 and 0.966 | locus YLR418C, strain cdc73, stronger effect = lower value 1.05 | locus YML016C, strain PPZ1, stronger effect = lower value 1 | locus YML032C, strain rad52, stronger effect = lower value 0.996 | locus YML120C, strain ndi1, stronger effect = lower value 1.03 and 1 | locus YML124C, strain tub3, stronger effect = lower value 0.99 | locus YMR058W, strain fet3, stronger effect = lower value 1.02 and 1 | locus YMR078C, strain ctf18, stronger effect = lower value 0.998 | locus YMR125W, strain sto1, stronger effect = lower value 1.02 and 1 | locus YMR129W, stronger effect = lower value 1.03 and 0.992 | locus YMR205C, strain PFK2, stronger effect = lower value 1.05 and 0.988 | locus YMR223W, strain ubp8, stronger effect = lower value 1 | locus YMR231W, strain pep5, stronger effect = lower value 1.01 | locus YMR263W, strain SAP30, stronger effect = lower value 1.01 | locus YMR307W, strain GAS1, stronger effect = lower value 1.2 | locus YNL067W, strain RPL9B, stronger effect = lower value 0.991 | locus YNL071W, strain lat1, stronger effect = lower value 1.02 and 1.01 | locus YNL128W, strain TEP1, stronger effect = lower value 1.02 | locus YNL183C, strain NPR1, stronger effect = lower value 0.969 and 0.984 | locus YNL209W, strain ssb2, stronger effect = lower value 1.01 and 0.988 | locus YNL233W, strain BNI4, stronger effect = lower value 1.02 | locus YNL248C, strain rpa49, stronger effect = lower value 1.03 and 1.02 | locus YNL250W, strain rad50, stronger effect = lower value 1 | locus YNL271C, strain bni1, stronger effect = lower value 1.01 | locus YNL298W, strain CLA4, stronger effect = lower value 1.02 | locus YNL307C, strain MCK1, stronger effect = lower value 0.997 | locus YNL322C, strain KRE1 (second series), stronger effect = lower value 1.03 and 0.99 | locus YNL322C, strain KRE1, stronger effect = lower value 1.01 | locus YNR049C, strain mso1, stronger effect = lower value 1.02 and 0.994 | locus YNR052C, strain pop2, stronger effect = lower value 1.01 | locus YOL012C, strain htz1 0.9 | locus YOL147C, strain pex11, stronger effect = lower value 0.994 | locus YOR001W, strain rrp6, stronger effect = lower value 1.01 and 0.998 | locus YOR061W, strain CKA2, stronger effect = lower value 0.989 | locus YOR069W, strain VPS5, stronger effect = lower value 1.01 | locus YOR070C, strain gyp1, stronger effect = lower value 1.01 and 0.994 | locus YOR080W, strain dia2, stronger effect = lower value 1.03 and 0.985 | locus YOR083W, strain WHI5, stronger effect = lower value 1.01 and 0.997 | locus YOR106W, strain vam3, stronger effect = lower value 1.05 and 0.998 | locus YOR136W, strain idh2, stronger effect = lower value 0.992 | locus YOR144C, strain elg1, stronger effect = lower value 0.989 | locus YOR184W, strain ser1, stronger effect = lower value 1 | locus YOR231W, strain MKK1, stronger effect = lower value 1.03 and 1.05 | locus YOR265W, strain rbl2, stronger effect = lower value 1.03 and 0.995 | locus YOR270C, strain vph1, stronger effect = lower value 1.09 and 1.04 | locus YOR290C, strain snf2, stronger effect = lower value 1.04 and 0.997 | locus YOR316C, strain cot1, stronger effect = lower value 0.989 | locus YPL051W, strain arl3, stronger effect = lower value 1.02 and 0.975 | locus YPL078C, strain atp4, stronger effect = lower value 1.02 and 0.992 | locus YPL106C, strain sse1, stronger effect = lower value 1.03 and 0.946 | locus YPL240C, strain hsp82, stronger effect = lower value 1.02 and 0.997 | locus YPL241C, strain CIN2, stronger effect = lower value 0.997 | locus YPL256C, strain CLN2, stronger effect = lower value 0.996 and 1.06 | locus YPR119W, strain clb2, stronger effect = lower value 1 | locus YPR141C, strain kar3, stronger effect = lower value 0.992 | locus YPR163C, strain tif3, stronger effect = lower value 0.995 | locus YPR167C, strain met16, stronger effect = lower value 1 | strain wtn01, stronger effect = lower value 1.04
